Keap1 Nrf2 FP = inhibitors of human Keap1-Nrf2 protein-protein interaction; Q14145; Keap1 Kelch-Nrf2 peptide fluorescence polarization, 1536-well; AID 504523; inhibition, % at 9.4 µM; 0.15% of 340,000 active; in the data active = inhibition above about 12%;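 note: human Keap1 Kelch domain with fluorescein labeled Nrf2 9mer peptide probe; higher means more block of Keap1 binding to Nrf2 peptide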
GLD-1 TGE inh = GLD-1-TGE RNA interaction inhibition (C. elegans). purified GLD-1 + fluorescein TGE RNA, fluorescence polarization. Q17339. 0.44% of 320,000 active. AID 2280. inhibition, % at 5.96 µM;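 active = percent inhibition above a per-plate cutoff, the plate mean of test compounds plus 3 SD, cut at about 30% in these data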
Target sequence (Q17339 whole entry, looked up): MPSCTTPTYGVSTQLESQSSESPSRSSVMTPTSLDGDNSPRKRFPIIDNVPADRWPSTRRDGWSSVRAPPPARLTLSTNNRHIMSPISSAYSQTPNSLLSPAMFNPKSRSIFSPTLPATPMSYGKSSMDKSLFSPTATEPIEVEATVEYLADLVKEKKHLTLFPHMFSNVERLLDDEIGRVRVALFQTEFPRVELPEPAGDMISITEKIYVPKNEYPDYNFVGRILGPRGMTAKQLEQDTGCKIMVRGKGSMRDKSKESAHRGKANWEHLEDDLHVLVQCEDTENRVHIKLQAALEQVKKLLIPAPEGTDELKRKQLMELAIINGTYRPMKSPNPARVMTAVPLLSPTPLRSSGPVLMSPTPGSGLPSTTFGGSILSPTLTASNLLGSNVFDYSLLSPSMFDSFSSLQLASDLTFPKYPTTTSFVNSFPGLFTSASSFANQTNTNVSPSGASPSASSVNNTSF
Bcl-xL primary = inhibitors of human Bcl-xL; inhibition, % at 10.9 µM; 0.7% of 320,000 active; Q07817; GST-Bcl-xL / FITC-Bim BH3 peptide fluorescence polarization; AID 2129;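 active = inhibition above the mean of all tested compounds plus 3 SD, cutoff set per campaign, cut at about 30% in these data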;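 note: inhibitors lower millipolarization by displacing the labeled peptide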
MCL1-BIM inh = MCL1-BIM-BH3 interaction inhibition (human); Q07820; GST-MCL1 / FITC-Bim-BH3 fluorescence polarization; inhibition, % at 10.9 µM; 0.68% of 320,000 active; AID 2057;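 active = inhibition above the mean inhibition of all tested compounds plus 3 SD, set per campaign, cut at about 40% in these data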;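 note: higher means more loss of mP so more displacement of Bim peptide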
LANA DNA inh = blocks KSHV LANA C-terminal domain binding to DNA | AID 504423 | 0.078% of 340,000 active | inhibition, % at 9 µM | MBP-C-LANA/FAM-LBS DNA binding, fluorescence polarization;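 active = highest replicate inhibition at or above 60% at 9 µM, even if other replicates fall short; inactive = all replicates below 60% inhibition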
eLon inh = inhibitors of E. coli Lon protease. P0A9M0. purified E. coli Lon protease, fluorescence polarization. inhibition, % at 7.94 µM. 0.42% of 360,000 active; in the data active = inhibition above about 13%, passing the limit was not always enough
BCLXL inh confirm = Bcl-xL (human) inhibition, MCL1 counter-screen confirmation. shares compounds with MCL1-BIM inh. GST-Bcl-xL / FITC-Bim BH3 peptide FP binding. inhibition, % at 10.9 µM. 54% of 1,700 active. AID 2166;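 active = inhibition above a cutoff equal to the mean inhibition of all tested compounds plus 3 SD, cut at about 30% in these data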
MCL1 inh confirm = MCL1-BIM-BH3 interaction inhibition, confirmation; inhibition, % at 10.9 µM; shares compounds with MCL1-BIM inh; GST-MCL1 / FITC-Bim-BH3 fluorescence polarization; 61% of 1,700 active;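 active = inhibition above the average of all tested compounds plus 3 SD, cut at about 40% in these data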
Hits are given with their value; - = inactive; . = no result given. A selection: hits, their analogues and other compounds. The true share with any hit is near 1.3%.

SMILES	Keap1 Nrf2 FP	GLD-1 TGE inh	Bcl-xL primary	MCL1-BIM inh	LANA DNA inh	eLon inh	BCLXL inh confirm	MCL1 inh confirm
COc1cccc(SCc2noc(C(=O)NCC3CCCO3)c2C(=O)O)c1 (stereo unspecified)	-	-	-	-	-	-	.	.
COc1ccc2nc3ccccc3nc2c1NC(=O)c1ccc(Cl)cc1	-	-	50	104	-	-	82	105
O=C(N/N=C/c1sc(=O)[nH]c1-[n+]1ccccc1)c1ccccc1[O-]	-	-	44	55	-	-	46	64
Nc1nnc(CC(=O)N/N=C/c2cc([N+](=O)[O-])cc(Br)c2O)s1	-	-	-	44.1	-	-	-	43.3
O=C1c2cccc3c([N+](=O)[O-])ccc(c23)C(=O)N1O	20	-	57	48	-	-	43	58
O=C(Nc1ccc(Oc2ccccc2)cc1)c1ccc(Cn2c(=O)[nH]c3ccsc3c2=O)cc1	-	-	-	-	-	-	.	.
CC(C)N1CCC(N2CCN(Cc3ccc(Oc4ncccn4)cc3)CC2CCO)CC1 (stereo unspecified)	-	-	-	-	-	-	.	.
O=C1CC(/C=C/c2ccco2)=Nc2ccccc2N1	-	-	50	60	-	-	32	45
Oc1c(C=NCc2ccccc2)sc2ccccc12	-	-	-	-	-	-	.	.
CC(C)C1Nc2ccc(C(=O)O)cc2C2C=CCC21 (stereo unspecified)	-	-	48.5	82.2	-	-	36.5	48.2
Cc1ccc(S(=O)(=O)N2CCC(C(=O)N3CCN(c4ccccn4)CC3)CC2)cc1	-	-	-	-	-	-	.	.
CC1CCN(C(=O)Cn2nnc(-c3ccccc3)n2)CC1	-	-	-	44.6	-	-	-	-
COCCN1CN(S(=O)(=O)c2ccc(Cl)cc2)c2nc3ccccc3nc21	-	-	-	-	-	-	.	.
COc1cc(NC(=O)c2ccc(Br)cc2)c(OC)cc1NC(=O)c1ccccc1	-	-	-	-	-	-	.	.
O=C1c2cccc3c(N4CCCCC4)ccc(c23)C(=O)N1c1ccccn1	-	161.2	122.4	171.9	-	-	154.1	179.1
O=[N+]([O-])c1ccc(/C=N/n2cnc3ccccc32)s1	-	-	52	72	-	-	71	76
COc1ccc(C(=O)NC2CCN(S(=O)(=O)c3ccccc3F)CC2)cc1	-	-	-	-	-	-	.	.
COc1ccc(Br)cc1C(=O)Nc1ccc(N2CCCC2)cc1	-	-	-	46	-	-	-	-
CCC1CCCCN1C(=O)COC(=O)c1ccc(Br)o1 (stereo unspecified)	-	-	-	-	-	-	.	.
O=c1nc2s/c(=C\c3ccco3)c(=O)n2nc1Cc1ccc(F)cc1	-	-	-	53.1	-	-	-	68.0
Cc1cc2ccccc2n1CCNC(=O)C(C)C	-	96	76	84	-	-	-	-
O=C(Nc1ccc(Br)cc1)C(c1ccccc1)c1ccccc1	-	-	-	-	-	-	.	.
CC1(C)C(/C=C/C=C/C=C/C=C2\N(CCCCS(=O)(=O)O)c3ccc4ccccc4c3C2(C)C)=[N+](CCCCS(=O)(=O)[O-])c2ccc3ccccc3c21	-	-	84.6	89.8	-	-	67.6	74.2
CC(=O)c1ccc(NC(=O)CSc2nc(C)cc(C)c2C(N)=O)cc1	-	-	-	-	-	-	.	.
O=c1[nH]c2cc3c(cc2cc1CN(Cc1nnnn1CC1CCCO1)C1CCCC1)OCO3 (stereo unspecified)	-	-	-	-	-	-	.	.
SMILES	Keap1 Nrf2 FP	GLD-1 TGE inh	Bcl-xL primary	MCL1-BIM inh	LANA DNA inh	eLon inh	BCLXL inh confirm	MCL1 inh confirm
O=C(NCc1ccc2[nH]c3c(c2c1)CCCC3)N1CCOCC1	.	40	64	66	.	.	53	72
Clc1ccc(-c2nc(C3CCCCC3)no2)cc1	-	-	-	-	-	-	.	.
Cc1ccc(OCC(=O)c2c(N)n(C)c(=O)n(C)c2=O)c([N+](=O)[O-])n1	-	-	36	72	-	-	-	59
CCN1C=CC2=C(C#N)C(N)C(C#N)(C#N)C(c3ccccc3C(F)(F)F)C2C1 (stereo unspecified)	-	76	106	110	-	-	50	64
O=C(COc1cccnc1[N+](=O)[O-])Nc1c(Cl)cccc1Cl	-	-	.	.	-	-	.	.
O=C(/C=C/c1ccc(Cl)c([N+](=O)[O-])c1)Nc1ccc(N2CCCC2)cc1	-	-	-	47.3	-	-	-	43.2
Cc1nn(-c2ccccc2)c(Cl)c1/C=N/O	-	-	-	119.4	-	-	-	-
Clc1ccc(-c2cn3nc4c(nc3n2)CCCC4)cc1	-	81	104	106	-	-	77	89
COCCNc1nc(C)cc(-c2cc(C(=O)NCc3ccccc3)on2)n1	-	-	-	-	-	-	.	.
CCCc1cc(=O)oc2c3c(c(Cl)cc12)OCN(CCCO)C3	.	47.5	76.0	89.1	.	.	55.4	82.0
COC(=O)c1cc(O)cc(OC)c1C(=O)c1c(O)cc(C)cc1O	-	-	-	-	-	-	.	.
CN1CCN(C2=C(Cl)C(=O)c3ccccc3C2=O)CC1	-	.	.	.	-	-	.	.
Cc1cc2cc(CNC(=O)Cc3ccc([N+](=O)[O-])cc3)ccc2n1C	-	-	-	-	-	-	.	.
COc1cc(NC(=O)c2noc3c2CCC3)c(OC)cc1Cl	-	-	-	50	-	-	-	53
OC1CCCN(Cc2ccc3ccc4cccc5ccc2c3c45)C1 (stereo unspecified)	-	-	-	-	-	-	.	.
O=C(COC(=O)c1ccc([N+](=O)[O-])o1)NCCc1ccccc1	-	-	.	.	-	-	.	.
Cc1ccccc1OCC(=O)OCC(=O)Nc1ncc(Cl)c(C)c1Cl	-	-	-	41	-	-	-	47
O=C(/C=C1\NC2(CCCC2)Cc2ccccc21)C(=O)N/N=C/c1ccc(O)c(O)c1	-	-	-	41.6	-	-	30.7	43.0
COc1ccc(NC(=O)CSc2nc3nc(C)cc(C)c3c(=O)[nH]2)cc1	-	-	35	55	-	-	-	-
CC1CC(C)CN(C(=O)COC(=O)c2ccc3c(c2)OCO3)C1 (stereo unspecified)	-	-	-	46	-	-	-	-
CC1CCCC(C)N1C(=O)COC(=O)c1ccc2c(c1)OCO2 (stereo unspecified)	-	-	-	-	-	-	.	.
CC1=C/C(=C/N(C)c2ccccc2)C(=O)S1	-	-	-	41	-	-	-	-
CCC1Oc2ccccc2N(CC(=O)NC2CCCC2)C1=O (stereo unspecified)	-	-	-	-	-	-	.	.

Source: PubChem (several laboratories)
